# Paper PMC7862700, “An all-to-all approach to the identification of sequence-specific readers for epigenetic DNA modifications on cytosine”
# Tests used:
# Test in all cases: DAPPL (digital affinity profiling via proximity ligation, sequencing); 10 mM Tris-HCl pH 7.5, 50 mM NaCl, 1 mM DTT, 4% glycerol, room temperature, 30 min; GST-TFs on glutathione beads, 16-mer random dsDNA library, 0.1% formaldehyde crosslink after washing; high values mean tight binding
# FEV = target: T1, FEV (Homo sapiens, UniProt Q99581 1-238); settings: protein: recombinant; tags: N-terminal GST; dsDNA, one strand shown
# T1 sequence: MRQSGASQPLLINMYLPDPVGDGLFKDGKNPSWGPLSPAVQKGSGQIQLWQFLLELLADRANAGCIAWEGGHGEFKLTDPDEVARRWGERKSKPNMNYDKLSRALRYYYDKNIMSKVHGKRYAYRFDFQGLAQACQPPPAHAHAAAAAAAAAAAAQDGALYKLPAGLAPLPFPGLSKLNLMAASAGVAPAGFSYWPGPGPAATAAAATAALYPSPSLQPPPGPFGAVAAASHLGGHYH
# Procedure, shortened: (§1)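 Yeast served to express human transcription factors as GST fusions, which were then captured on glutathione beads and labelled with DNA barcodes. Pooled with a tag-only sample, they were incubated with 200 nmole of a 16-mer random double-stranded DNA library for 30 min at room temperature in Tris/NaCl/DTT/glycerol buffer, washed, crosslinked with 0.1% formaldehyde, ligated by proximity, amplified by PCR and sequenced. Dividing each hexamer's read frequency for a factor by its frequency for the tag-only sample gives the binding signal.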
# ETV5 = ETV5 (Homo sapiens, UniProt P41161 1-510); settings: protein: recombinant; tags: N-terminal GST; dsDNA, one strand shown
# Procedure, shortened: as §1
# HSF1 = HSF1 (Homo sapiens, UniProt Q00613 1-529); settings: protein: recombinant; tags: N-terminal GST; chain copies: 3; dsDNA, one strand shown
# Procedure, shortened: as §1
# SPIC = target: T2, SPIC (Homo sapiens, UniProt Q8N5J4 1-248); settings: protein: recombinant; tags: N-terminal GST; dsDNA, one strand shown
# T2 sequence: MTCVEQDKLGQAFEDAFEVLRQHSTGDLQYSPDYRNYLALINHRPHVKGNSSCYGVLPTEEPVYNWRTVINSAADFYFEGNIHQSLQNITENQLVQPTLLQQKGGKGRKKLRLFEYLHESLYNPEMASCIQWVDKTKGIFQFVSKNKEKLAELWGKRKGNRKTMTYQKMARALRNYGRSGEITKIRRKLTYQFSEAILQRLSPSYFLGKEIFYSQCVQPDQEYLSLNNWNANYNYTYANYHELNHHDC
# Procedure, shortened: as §1
# ELF4 = ELF4 (Homo sapiens, UniProt Q99607 1-663); settings: protein: recombinant; tags: N-terminal GST; dsDNA, one strand shown
# Procedure, shortened: as §1
# ELK4 = target: T3, ELK4 (Homo sapiens, UniProt P28324-2 1-405); settings: protein: recombinant; tags: N-terminal GST; dsDNA, one strand shown
# T3 sequence: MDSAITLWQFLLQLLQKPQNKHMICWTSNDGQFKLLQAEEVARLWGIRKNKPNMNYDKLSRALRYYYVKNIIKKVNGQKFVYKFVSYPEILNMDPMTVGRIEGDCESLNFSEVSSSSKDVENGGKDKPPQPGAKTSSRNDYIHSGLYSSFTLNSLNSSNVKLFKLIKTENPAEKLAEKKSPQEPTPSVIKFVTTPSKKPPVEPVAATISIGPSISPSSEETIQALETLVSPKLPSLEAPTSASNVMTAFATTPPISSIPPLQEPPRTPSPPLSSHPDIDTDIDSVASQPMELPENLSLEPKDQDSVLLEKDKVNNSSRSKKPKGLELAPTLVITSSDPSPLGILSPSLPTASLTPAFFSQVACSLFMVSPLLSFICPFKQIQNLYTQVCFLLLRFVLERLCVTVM
# Procedure, shortened: as §1
# ETV2 = target: T4, ETV2 (Homo sapiens, UniProt O00321 1-342); settings: protein: recombinant; tags: N-terminal GST; dsDNA, one strand shown
# T4 sequence: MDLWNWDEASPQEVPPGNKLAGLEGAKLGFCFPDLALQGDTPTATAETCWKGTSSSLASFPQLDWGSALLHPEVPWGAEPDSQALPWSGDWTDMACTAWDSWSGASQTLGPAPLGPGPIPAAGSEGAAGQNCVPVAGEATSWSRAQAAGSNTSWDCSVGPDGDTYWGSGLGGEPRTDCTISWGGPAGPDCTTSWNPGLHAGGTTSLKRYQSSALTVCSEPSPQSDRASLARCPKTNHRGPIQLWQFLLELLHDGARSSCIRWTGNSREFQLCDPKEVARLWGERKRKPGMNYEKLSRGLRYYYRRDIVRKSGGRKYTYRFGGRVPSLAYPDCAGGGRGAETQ
# Procedure, shortened: as §1
# ELF3 = target: T5, ELF3 (Homo sapiens, UniProt P78545 1-371); settings: protein: recombinant; tags: N-terminal GST; dsDNA, one strand shown
# T5 sequence: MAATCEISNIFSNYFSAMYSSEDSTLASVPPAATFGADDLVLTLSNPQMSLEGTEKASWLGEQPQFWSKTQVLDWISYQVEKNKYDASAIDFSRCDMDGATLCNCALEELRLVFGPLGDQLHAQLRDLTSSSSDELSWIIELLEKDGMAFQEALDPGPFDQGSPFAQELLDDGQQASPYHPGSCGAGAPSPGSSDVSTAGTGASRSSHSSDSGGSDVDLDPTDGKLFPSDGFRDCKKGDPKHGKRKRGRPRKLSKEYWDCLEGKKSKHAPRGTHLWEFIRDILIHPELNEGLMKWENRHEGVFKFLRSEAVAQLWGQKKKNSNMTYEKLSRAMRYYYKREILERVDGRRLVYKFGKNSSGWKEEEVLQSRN
# Procedure, shortened: as §1
# CRX = CRX (Homo sapiens, UniProt O43186 1-299); settings: protein: recombinant; tags: N-terminal GST; dsDNA, one strand shown
# Procedure, shortened: as §1
# ETV1 = ETV1 (Homo sapiens, UniProt P50549 1-477); settings: protein: recombinant; tags: N-terminal GST; dsDNA, one strand shown
# Procedure, shortened: as §1
# ERF = target: T6, ERF (Homo sapiens, UniProt P50548 1-548); settings: protein: recombinant; tags: N-terminal GST; dsDNA, one strand shown
# T6 sequence: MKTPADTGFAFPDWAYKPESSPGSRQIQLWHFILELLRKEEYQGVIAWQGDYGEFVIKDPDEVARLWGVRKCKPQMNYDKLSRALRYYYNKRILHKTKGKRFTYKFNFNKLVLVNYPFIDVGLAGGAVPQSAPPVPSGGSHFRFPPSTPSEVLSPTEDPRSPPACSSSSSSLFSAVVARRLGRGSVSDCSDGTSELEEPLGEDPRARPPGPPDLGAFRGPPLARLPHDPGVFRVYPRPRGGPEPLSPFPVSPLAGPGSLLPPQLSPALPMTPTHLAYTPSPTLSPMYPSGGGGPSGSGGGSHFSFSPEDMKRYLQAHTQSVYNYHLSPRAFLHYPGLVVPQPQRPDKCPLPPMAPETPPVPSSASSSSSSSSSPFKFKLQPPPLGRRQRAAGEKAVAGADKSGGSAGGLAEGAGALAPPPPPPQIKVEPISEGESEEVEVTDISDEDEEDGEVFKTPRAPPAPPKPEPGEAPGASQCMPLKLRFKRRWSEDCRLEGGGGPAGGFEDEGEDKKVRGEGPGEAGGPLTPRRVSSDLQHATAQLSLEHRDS
# Procedure, shortened: as §1
# ETV3L = target: T7, ETV3L (Homo sapiens, UniProt Q6ZN32 1-361); settings: protein: recombinant; tags: N-terminal GST; dsDNA, one strand shown
# T7 sequence: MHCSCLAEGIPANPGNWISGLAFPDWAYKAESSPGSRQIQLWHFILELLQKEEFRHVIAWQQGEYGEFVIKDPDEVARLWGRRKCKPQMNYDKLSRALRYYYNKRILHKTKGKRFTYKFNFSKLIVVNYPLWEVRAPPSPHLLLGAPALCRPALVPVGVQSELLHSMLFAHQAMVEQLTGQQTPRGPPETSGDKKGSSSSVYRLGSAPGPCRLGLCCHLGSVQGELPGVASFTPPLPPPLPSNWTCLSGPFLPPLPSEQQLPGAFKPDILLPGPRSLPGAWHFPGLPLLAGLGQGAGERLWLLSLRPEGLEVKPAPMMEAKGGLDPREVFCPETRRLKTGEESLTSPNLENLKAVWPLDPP
# Procedure, shortened: as §1
# ETS2 = target: T8, ETS2 (Homo sapiens, UniProt P15036 1-469); settings: protein: recombinant; tags: N-terminal GST; dsDNA, one strand shown
# T8 sequence: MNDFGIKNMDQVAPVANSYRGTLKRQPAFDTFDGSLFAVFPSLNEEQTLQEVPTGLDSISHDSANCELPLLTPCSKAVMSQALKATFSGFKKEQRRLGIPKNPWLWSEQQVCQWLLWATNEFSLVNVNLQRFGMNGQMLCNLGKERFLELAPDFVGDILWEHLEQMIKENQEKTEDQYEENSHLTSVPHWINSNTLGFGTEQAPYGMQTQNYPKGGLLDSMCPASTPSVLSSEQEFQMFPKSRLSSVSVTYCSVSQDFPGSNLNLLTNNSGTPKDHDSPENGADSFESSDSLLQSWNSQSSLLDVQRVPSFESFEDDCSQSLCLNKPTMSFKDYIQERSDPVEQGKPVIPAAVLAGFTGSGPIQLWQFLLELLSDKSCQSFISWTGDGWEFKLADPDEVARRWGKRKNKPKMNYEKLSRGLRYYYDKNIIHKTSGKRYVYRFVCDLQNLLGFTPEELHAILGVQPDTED
# Procedure, shortened: as §1
# SPDEF = target: T9, SPDEF (Homo sapiens, UniProt O95238 1-335); settings: protein: recombinant; tags: N-terminal GST; dsDNA, one strand shown
# T9 sequence: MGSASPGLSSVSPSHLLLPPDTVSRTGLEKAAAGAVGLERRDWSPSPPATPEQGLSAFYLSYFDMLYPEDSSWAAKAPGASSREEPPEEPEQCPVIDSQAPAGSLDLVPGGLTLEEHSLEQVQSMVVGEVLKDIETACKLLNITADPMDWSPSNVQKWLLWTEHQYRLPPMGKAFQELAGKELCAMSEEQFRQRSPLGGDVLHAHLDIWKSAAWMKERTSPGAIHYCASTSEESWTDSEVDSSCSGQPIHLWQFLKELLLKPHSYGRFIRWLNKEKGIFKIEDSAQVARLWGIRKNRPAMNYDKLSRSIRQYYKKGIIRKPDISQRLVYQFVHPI
# Procedure, shortened: as §1
# ETV7 = target: T10, ETV7 (Homo sapiens, UniProt Q9Y603 1-341); settings: protein: recombinant; tags: N-terminal GST; dsDNA, one strand shown
# T10 sequence: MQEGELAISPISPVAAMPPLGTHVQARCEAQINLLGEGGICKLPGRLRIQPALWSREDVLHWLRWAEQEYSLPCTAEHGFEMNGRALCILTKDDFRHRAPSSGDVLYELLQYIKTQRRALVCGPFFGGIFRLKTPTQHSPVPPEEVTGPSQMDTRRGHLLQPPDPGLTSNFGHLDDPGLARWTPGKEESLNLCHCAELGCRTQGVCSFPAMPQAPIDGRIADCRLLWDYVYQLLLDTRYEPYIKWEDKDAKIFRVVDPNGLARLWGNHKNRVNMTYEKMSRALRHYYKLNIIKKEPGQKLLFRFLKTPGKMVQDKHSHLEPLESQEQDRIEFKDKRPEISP
# Procedure, shortened: as §1
# ELF5 = target: T11, ELF5 (Homo sapiens, UniProt Q9UKW6-2 1-255); settings: protein: recombinant; tags: N-terminal GST; dsDNA, one strand shown
# T11 sequence: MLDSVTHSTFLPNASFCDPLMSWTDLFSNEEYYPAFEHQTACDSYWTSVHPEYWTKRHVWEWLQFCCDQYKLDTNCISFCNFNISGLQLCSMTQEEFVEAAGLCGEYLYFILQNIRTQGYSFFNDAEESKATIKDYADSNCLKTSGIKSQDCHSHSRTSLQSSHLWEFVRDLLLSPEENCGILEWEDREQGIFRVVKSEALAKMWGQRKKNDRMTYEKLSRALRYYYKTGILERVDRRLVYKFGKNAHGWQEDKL
# Procedure, shortened: as §1
# ETV3 = target: T12, ETV3 (Homo sapiens, UniProt P41162-2 1-143); settings: protein: recombinant; tags: N-terminal GST; dsDNA, one strand shown
# T12 sequence: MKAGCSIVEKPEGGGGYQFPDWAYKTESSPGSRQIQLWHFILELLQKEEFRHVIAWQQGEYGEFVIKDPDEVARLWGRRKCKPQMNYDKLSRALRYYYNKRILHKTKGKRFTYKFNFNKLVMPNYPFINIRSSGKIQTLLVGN
# Procedure, shortened: as §1
# ETV6 = ETV6 (Homo sapiens, UniProt P41212 1-452); settings: protein: recombinant; tags: N-terminal GST; dsDNA, one strand shown
# Procedure, shortened: as §1
# Chain of HSF1 (Q00613 whole entry): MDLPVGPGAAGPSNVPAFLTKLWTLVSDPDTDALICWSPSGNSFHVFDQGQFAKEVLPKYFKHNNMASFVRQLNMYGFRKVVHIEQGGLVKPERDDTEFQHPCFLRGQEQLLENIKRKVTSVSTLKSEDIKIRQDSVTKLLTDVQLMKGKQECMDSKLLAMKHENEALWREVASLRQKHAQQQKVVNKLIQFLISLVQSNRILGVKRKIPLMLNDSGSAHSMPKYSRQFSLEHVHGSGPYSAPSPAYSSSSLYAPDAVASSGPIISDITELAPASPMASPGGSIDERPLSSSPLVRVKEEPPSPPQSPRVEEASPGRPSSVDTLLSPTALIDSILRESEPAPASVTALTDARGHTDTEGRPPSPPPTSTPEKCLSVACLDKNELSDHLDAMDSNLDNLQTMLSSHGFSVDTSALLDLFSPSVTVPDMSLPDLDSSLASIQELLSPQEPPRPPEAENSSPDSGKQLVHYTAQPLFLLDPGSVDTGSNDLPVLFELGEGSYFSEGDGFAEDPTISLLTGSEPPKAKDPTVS
# Chain of CRX (O43186 whole entry): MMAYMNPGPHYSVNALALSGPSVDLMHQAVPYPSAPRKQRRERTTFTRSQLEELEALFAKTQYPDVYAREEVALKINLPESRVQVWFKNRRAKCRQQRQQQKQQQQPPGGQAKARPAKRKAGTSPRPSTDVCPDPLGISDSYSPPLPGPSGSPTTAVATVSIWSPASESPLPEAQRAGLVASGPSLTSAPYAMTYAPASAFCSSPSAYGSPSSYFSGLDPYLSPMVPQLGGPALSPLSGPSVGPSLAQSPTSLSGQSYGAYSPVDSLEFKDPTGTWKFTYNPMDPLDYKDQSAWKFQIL
# Chain of ETV5 (P41161 whole entry): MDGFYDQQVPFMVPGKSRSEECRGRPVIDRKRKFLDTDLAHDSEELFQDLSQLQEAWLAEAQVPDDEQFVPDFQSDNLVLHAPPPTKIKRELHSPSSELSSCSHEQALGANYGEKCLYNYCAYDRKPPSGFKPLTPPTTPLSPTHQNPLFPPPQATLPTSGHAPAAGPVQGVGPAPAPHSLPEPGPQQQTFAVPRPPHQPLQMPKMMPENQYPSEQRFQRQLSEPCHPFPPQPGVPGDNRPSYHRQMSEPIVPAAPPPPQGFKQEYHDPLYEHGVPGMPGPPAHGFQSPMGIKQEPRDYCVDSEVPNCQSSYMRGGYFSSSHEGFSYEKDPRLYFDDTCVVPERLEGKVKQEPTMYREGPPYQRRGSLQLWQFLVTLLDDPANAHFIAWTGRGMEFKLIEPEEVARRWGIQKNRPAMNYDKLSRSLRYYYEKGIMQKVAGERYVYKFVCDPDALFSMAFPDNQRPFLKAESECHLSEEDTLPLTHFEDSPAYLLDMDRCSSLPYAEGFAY
# Chain of ETV1 (P50549 whole entry): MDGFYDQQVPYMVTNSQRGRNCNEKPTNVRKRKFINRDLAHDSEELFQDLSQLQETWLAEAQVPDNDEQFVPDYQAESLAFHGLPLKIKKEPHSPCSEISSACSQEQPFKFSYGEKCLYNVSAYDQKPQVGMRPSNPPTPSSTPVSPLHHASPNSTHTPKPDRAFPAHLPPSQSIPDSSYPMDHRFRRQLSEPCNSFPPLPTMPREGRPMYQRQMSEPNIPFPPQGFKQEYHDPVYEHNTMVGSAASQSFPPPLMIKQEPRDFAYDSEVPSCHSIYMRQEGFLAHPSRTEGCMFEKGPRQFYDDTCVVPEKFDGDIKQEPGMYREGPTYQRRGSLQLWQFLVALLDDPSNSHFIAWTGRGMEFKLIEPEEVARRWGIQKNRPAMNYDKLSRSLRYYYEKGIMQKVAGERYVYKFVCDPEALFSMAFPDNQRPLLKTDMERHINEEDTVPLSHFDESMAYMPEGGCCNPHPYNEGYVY
# Chain of ETV6 (P41212 whole entry): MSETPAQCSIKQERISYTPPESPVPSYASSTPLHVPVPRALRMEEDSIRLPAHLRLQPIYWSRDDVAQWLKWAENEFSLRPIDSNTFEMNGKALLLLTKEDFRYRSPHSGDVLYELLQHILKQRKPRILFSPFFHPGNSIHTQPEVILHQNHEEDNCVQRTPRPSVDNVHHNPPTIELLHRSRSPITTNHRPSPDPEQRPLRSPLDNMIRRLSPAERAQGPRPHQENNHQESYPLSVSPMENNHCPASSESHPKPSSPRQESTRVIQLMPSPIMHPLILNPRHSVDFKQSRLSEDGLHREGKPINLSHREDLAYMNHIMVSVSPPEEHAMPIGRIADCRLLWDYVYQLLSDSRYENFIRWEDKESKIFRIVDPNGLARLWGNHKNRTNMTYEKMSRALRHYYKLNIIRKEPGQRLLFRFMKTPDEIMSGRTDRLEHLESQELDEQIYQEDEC
# Chain of ELF4 (Q99607 whole entry): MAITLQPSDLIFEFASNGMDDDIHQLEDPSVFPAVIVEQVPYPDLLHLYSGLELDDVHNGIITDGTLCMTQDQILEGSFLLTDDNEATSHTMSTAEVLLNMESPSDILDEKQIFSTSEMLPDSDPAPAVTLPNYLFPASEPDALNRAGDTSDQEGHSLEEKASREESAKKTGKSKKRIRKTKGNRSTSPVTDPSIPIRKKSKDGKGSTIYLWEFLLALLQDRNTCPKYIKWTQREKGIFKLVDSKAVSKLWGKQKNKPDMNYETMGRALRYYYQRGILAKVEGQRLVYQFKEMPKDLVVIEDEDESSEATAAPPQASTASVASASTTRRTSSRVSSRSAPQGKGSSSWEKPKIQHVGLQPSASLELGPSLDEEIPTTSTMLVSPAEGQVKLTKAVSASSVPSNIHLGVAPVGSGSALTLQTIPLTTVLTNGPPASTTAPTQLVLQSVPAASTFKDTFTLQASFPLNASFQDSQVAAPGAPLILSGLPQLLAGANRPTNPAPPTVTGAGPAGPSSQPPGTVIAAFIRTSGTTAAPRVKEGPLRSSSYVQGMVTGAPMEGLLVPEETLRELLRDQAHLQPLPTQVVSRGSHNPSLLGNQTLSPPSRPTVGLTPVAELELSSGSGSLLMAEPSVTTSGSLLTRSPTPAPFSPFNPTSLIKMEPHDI
sequence,measurement,setting,value
ATAATC,binding signal,FEV,"1.1 fold enrichment (6-mer frequency, TF over GST control)"
same,binding signal,ETV5,"1.17 fold enrichment (6-mer frequency, TF over GST control)"
same,binding signal,HSF1,"2.86 fold enrichment (6-mer frequency, TF over GST control)"
same,binding signal,SPIC,"1.16 fold enrichment (6-mer frequency, TF over GST control)"
same,binding signal,ELF4,"1.13 fold enrichment (6-mer frequency, TF over GST control)"
same,binding signal,ELK4,"1.13 fold enrichment (6-mer frequency, TF over GST control)"
same,binding signal,ETV2,"1.21 fold enrichment (6-mer frequency, TF over GST control)"
same,binding signal,ELF3,"1.15 fold enrichment (6-mer frequency, TF over GST control)"
same,binding signal,CRX,"4.71 fold enrichment (6-mer frequency, TF over GST control)"
same,binding signal,ETV1,"1.12 fold enrichment (6-mer frequency, TF over GST control)"
same,binding signal,ERF,"1.2 fold enrichment (6-mer frequency, TF over GST control)"
same,binding signal,ETV3L,"1.16 fold enrichment (6-mer frequency, TF over GST control)"
same,binding signal,ETS2,"1.16 fold enrichment (6-mer frequency, TF over GST control)"
same,binding signal,SPDEF,"1.17 fold enrichment (6-mer frequency, TF over GST control)"
same,binding signal,ETV7,"1.14 fold enrichment (6-mer frequency, TF over GST control)"
same,binding signal,ELF5,"1.13 fold enrichment (6-mer frequency, TF over GST control)"
same,binding signal,ETV3,"1.15 fold enrichment (6-mer frequency, TF over GST control)"
same,binding signal,ETV6,"1.19 fold enrichment (6-mer frequency, TF over GST control)"
